High-throughput results (PubChem)
Shown are actives, neighbours in structure and some others; about 8.7% of the full set was active somewhere.
VACV mCherry inh – vaccinia inhibition (mCherry reporter); Vaccinia virus mCherry reporter infection, fluorescence; Potency, µM (highest dose often 36.5 µM), without a hit: top-dose activity change, negative = inhibition, most hits filed as inhibitors; hit rate 0.63% among 310,000; AID 720579; calls by dose curve; tested in A549 cells; further: nearly all actives have a fitted effect of over 35% in size
Pf growth 96h – P. falciparum growth inhibition at 96 hours | Potency, µM (highest dose often 28.7 µM), without a hit: top-dose activity change, negative = inhibition, actives largely listed as inhibitors | hit rate 6.9% among 320,000 | P. falciparum luciferase reporter growth, 96 h
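Two-generation exposure (96 h) targets delayed-death phenotype. Reporter parasites carrying integrated firefly luciferase, in red cells at 2% hematocrit and 0.05% parasitemia final, kept at 37 C, 5% CO2; luminescence loss indicates inhibition.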
Pf growth 48h – P. falciparum growth inhibition at 48 hours (one generation); P. falciparum luciferase growth in erythrocytes, 48 h; Potency, µM (titrated, usually from 28.7 µM), inactives show at the highest dose activity change, negative = inhibition, usual class: inhibitors; hit rate 5.9% among 310,000
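Read-out is firefly luciferase luminescence from an integrated reporter in P. falciparum, so falling signal marks reduced parasite growth. Infected erythrocytes were at 2% hematocrit and 0.1% parasitemia (final) in Albumax-supplemented RPMI 1640.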
AMA1 RON2 block – disrupts binding of P. falciparum AMA1 to RON2; AlphaScreen AMA1-biotinylated RON2 peptide binding; AID 720542; hit rate 0.2% among 360,000; Potency, µM (top dose mostly 58.2 µM), for inactives: at the top dose activity change, negative = inhibition, hits mostly inhibitors;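 further: 0% = vehicle wells and -100% = peptide control; nearly all actives have a fitted effect of over 45% in size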
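AMA1 (3D7) with his tag at 25 nM final met compounds first, then biotinylated RON2 peptide at 25 nM; detection used donor plus acceptor beads, 10 µg/mL apiece, read by AlphaScreen after 30 min at room temperature.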
Vaccinia Venus – vaccinia inhibition (Venus reporter); Vaccinia virus Venus reporter expression, fluorescence; Potency, µM (titrated, usually from 36.5 µM), for the others: at the top dose activity change, negative = inhibition, hits mostly inhibitors; hit rate 0.46% among 330,000; AID 720580; calls by dose curve; tested in A549 cells; further: nearly all actives have a fitted effect of over 30% in size
Active calls of the source: *; i = inactive; ? = inconclusive; . = not tested or not shown; [ ] = remark or other dose. Unless noted, the call rests on the fitted dose curve; in most records, active means well fitted curve in the direction sought with a large enough effect; inconclusive means small, poorly fitted or top-dose-only effect, or another doubt; inactive means no such curve, though single readings can be large; an effect the other way counts as inactive or inconclusive. Unless noted, on the % scale 0 is the no-effect control and ±100 the full control effect; potency means the concentration at half of the fitted maximal effect.

SMILES | VACV mCherry inh | Pf growth 96h | Pf growth 48h | AMA1 RON2 block | Vaccinia Venus
O=C(CC1SC(N2CCCC2)=NC1=O)Nc1ccc(C(=O)Nc2ncccc2O)cc1 (stereo not drawn) | -12% | ? | 2.6µM* | 40% | -27%
O=C(O)c1ccc(C2CCCCC2)cn1 | . | -9% | ? | 13µM* | .
Cc1ccc2oc(=O)n(CCNC(=O)Nc3ccccc3Cl)c2c1 | -15% | . | . | . | -5%
CC(=O)c1cccc(CN2CCCC(C(=O)Nc3cccc(-n4cccn4)c3)C2)c1 (stereo not drawn) | -15% | 23% | ? | -15% | -8%
Cc1ccccc1Cc1c(C)nc2c(C(=O)NCc3ccc4c(c3)OCO4)cnn2c1C | i | ? | ? | 7% | -17%
COc1ccc(/C=C/S(=O)(=O)NCc2ccccc2)cc1OC | i | 39% | 12µM* | 3% | -9%
CCOC(=O)[C@H]1[C@H]2COc3cc(OC)ccc3[C@@H]2N2C(=O)CN(Cc3ccc(C)cc3)C(=O)[C@@]12C | i | 2.6µM* | 10µM* | -11% | -7%
COc1ccc(-n2ncc(C(=O)NCCc3ccsc3)c2C2CCN(C(=O)OC(C)(C)C)CC2)cc1 | -12% | . | . | . | -1%
CN(Cc1ccc(Cl)cc1)C(=O)c1cc(S(=O)(=O)N2CCOCC2)ccc1N1CCCC1 | -7% | ? | ? | -12% | 1%
CCCOc1cc(N(CC)CC)ccc1/C=C(/C#N)c1nc2ccc(C)cc2[nH]1 | i | 2.6µM* | 7.4µM* | -20% | 104%
CCOC(=O)C1(Cc2ccccc2C(F)(F)F)CCN(CCCn2cccn2)CC1 | -12% | ? | ? | 6% | -8%
N#Cc1ccc(NC(=O)Nc2ccc(Oc3ccc(NC(=O)Nc4ccc(C#N)cc4)cc3)cc2)cc1 | i | ? | 1.7µM* | 1% | -22%
COc1ccc(NC(=O)c2cc3c(=O)n(Cc4ccco4)ccc3nc2C)c(OC)c1 | -6% | . | . | . | -7%
Cc1ccc(NC(=O)c2cc3ccccc3cc2O)cc1 | . | ? | ? | 2% | .
COc1ccc(CNN2CCCCC2C(=O)Nc2ccc(OC)c(OCC(C)C)c2)cc1OC (stereo not drawn) | . | 15µM* | 28% | -8% | .
COc1ccccc1C1c2ccc3ccccc3c2Oc2ncn(CCCO)c(=N)c21 (stereo not drawn) | ? | 2.6µM* | 7.4µM* | -17% | -26%
COCCNC(=O)CCCn1c(SCC(=O)c2ccc(Br)cc2)nc2c(sc3ccccc32)c1=O | -16% | . | . | . | -13%
Cc1cccc(C(=O)Nc2cccc3cccnc23)c1 | . | 180% | 97% | 10% | .
CCOC(=O)c1ccc(NC(=O)Cn2cc(C(=O)C3CC3)c3ccccc32)cc1 | -7% | . | . | . | -8%
COc1ccc(NC(=O)CSc2nnc(-c3ccc(F)cc3)o2)cn1 | . | 67% | 179% | 34% | .
CC(=O)NCCN=Cc1sc2ccccc2c1O | -8% | 3.7µM* | 31% | 3% | -4%
COc1cc(NC(=O)c2cccs2)cc(OC)c1 | . | 10µM* | 75% | 3% | -2%
O=C(Nc1ccccc1)Nc1ccc2nnsc2c1 | ? | ? | -44% | -15% | ?
Cn1c(=O)c2c(nc(CN3CCc4ccccc4C3)n2Cc2cccc(Cl)c2)n(C)c1=O | -29% | 1.9µM* | 3.3µM* | -1% | -30%
CCOCCn1c(CN2CCN(CCO)CC2)nc2c1c(=O)n(C)c(=O)n2C | -3% | 20% | 39% | -3% | 5%
SMILES | VACV mCherry inh | Pf growth 96h | Pf growth 48h | AMA1 RON2 block | Vaccinia Venus
Cc1cc(C)[n+](C2C3CC4CC(C3)CC2C4)o1 (stereo not drawn) | i | 1.9µM* | ? | -15% | 0%
CC(=O)c1ccc(N2CCN(C(=O)c3cc(-c4ccc5c(c4)OCO5)nc4ccccc34)CC2)cc1 | . | 0% | 6.6µM* | -4% | -5%
CS(=O)(=O)c1ccc2nc(NC(=O)c3ccc(NS(=O)(=O)c4cccc([N+](=O)[O-])c4)cc3)sc2c1 | . | ? | ? | 1% | .
CCc1cccc(C)c1NC(=S)NCc1ccc2c(c1)cc(C)n2C | ? | 6.6µM* | ? | 24% | -1%
COc1cccc(C(=O)CN2CCC(NC(=O)NC3CCCCC3)CC2)c1 | . | 15µM* | 2% | 5% | .
CCc1ccccc1N(C(=O)c1snc(C(N)=O)c1N)C(C(=O)NCC1CCCO1)c1ccc(OC)c(OC)c1 (stereo not drawn) | -15% | 44% | 12µM* | -8% | -11%
CCOc1ccc(NC(=O)N2CCN(C(=O)c3nsc4ccccc34)CC2)cc1 | -20% | . | . | . | -15%
CCCN(CC(=O)Nc1ccccc1C)C(=O)/C=C/c1ccc(OCC)c(OC)c1 | . | ? | 9.3µM* | 22% | .
COc1ccc(CCN2C(=O)N(c3ccc(F)cc3)C(=O)C2CC(=O)Nc2ccc(OC)cc2)cc1 (stereo not drawn) | -6% | . | . | . | -8%
Cc1ccc2nc(NC(=O)C3CCCN(S(=O)(=O)c4cccc5nonc45)C3)sc2c1 (stereo not drawn) | . | ? | 0% | . | .
O=C1c2ccccc2-c2nnc(-c3ccc(F)cc3)cc21 | -7% | ? | -17% | -15% | -3%
COc1cccc2sc(N3CCN(C(=O)c4ccc([N+](=O)[O-])o4)CC3)nc12 | 8.9µM* | 0.74µM* | 0.83µM* | -25% | 13µM*
CCN(CC)CCN1C(=O)c2ccccc2NC1c1ccc(N(C)C)cc1 (stereo not drawn) | . | . | 0.41µM* | -4% | -13%
Cc1ccccc1Cn1c(C)c(CNCc2ccccc2)c(C(=O)O)c1C | 5% | . | . | . | 10%
O=C(CC12CC3CC(CC(C3)C1)C2)NCC(c1ccc(F)cc1)N1CCOCC1 (stereo not drawn) | i | 12µM* | 12µM* | -3% | -9%
CCOC(=O)c1c(C)[nH]c(C)c1S(=O)(=O)N1CCN(c2ccccc2OC)CC1 | i | . | . | . | -9%
O=C(COc1coc(CN2CCc3ccccc3C2)cc1=O)Nc1cccc(Cl)c1 | -10% | ? | 2% | -6% | -9%
S=C(NCCc1ccccn1)Nc1ccc(Cl)c(Cl)c1 | -22% | ? | -6% | 8% | -11%
O=C(CNC(=O)c1ccc(F)cc1)OCc1cc(=O)n2nc(C3CC3)sc2n1 | 8% | . | . | . | -7%
CNc1ccccc1C(C)(C)c1cc(-c2cc(C)cc(C)c2)no1 | -11% | 9.3µM* | ? | ? | -2%
COc1ccc(OC)c(NC(=S)NN2CCOCC2)c1 | i | 30% | 26% | 11% | -7%
Cc1nc2cc(NC(=O)[C@@H]3C[C@@H](Sc4ccccn4)CN3Cc3ccc4c(c3)OCCO4)ccc2s1 | 10% | . | . | . | 5%
CC(Oc1ccc(F)cc1)C(=O)Nc1cc(S(=O)(=O)N2CCOCC2)ccc1N1CCCC1 (stereo not drawn) | . | ? | 3% | 11% | .
COc1cc2ccccc2cc1C(=O)N1CCN(c2nc3c(C)cc(C)cc3s2)CC1 | -16% | . | . | . | -13%
